# How the values were obtained:
# Test in all cases: PBM binding z-score (relative to random genomic background probes); higher = stronger binding; sequences stand for … in GC…GCGATTGACAGCGTAGAATGAAGG
# [1] = system: FXR:RXRa (NR concentration 270 nM, RXRa partner concentration 90 nM)
# Summary of the method: (§1)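 Binding z-scores take random background probes as their reference. They come from custom Agilent 4×180K protein-binding microarrays incubated 1 h with ligand-free nuclear receptor dimers, with antibodies against each partner (one per run) detecting binding. Scanned fluorescence was regression-normalized.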
# [2] = system: LXRa:RXRa (NR concentration 270 nM, RXRa partner concentration 90 nM)
# Summary of the method: as §1
# [3] = system: LXRa homodimer (NR concentration 270 nM)
# Summary of the method: as §1
# [4] = system: LXRb:RXRa (NR concentration 270 nM, RXRa partner concentration 90 nM)
# Summary of the method: as §1
# [5] = system: LXRb homodimer (NR concentration 270 nM)
# Summary of the method: as §1
# [6] = system: PPARa:RXRa (NR concentration 270 nM, RXRa partner concentration 90 nM)
# Summary of the method: as §1
# [7] = system: PPARg:RXRa (NR concentration 180 nM, RXRa partner concentration 90 nM)
# Summary of the method: as §1
# [8] = system: PPARg:RXRa 270nM:90nM, anti-RXR (NR concentration 270 nM, RXRa partner concentration 90 nM)
# Summary of the method: as §1
# [9] = system: PPARg:RXRa 30nM:10nM, anti-RXR (NR concentration 30 nM, RXRa partner concentration 10 nM)
# Summary of the method: as §1
# [10] = system: PPARg:RXRa 90nM:30nM, anti-RXR (NR concentration 90 nM, RXRa partner concentration 30 nM)
# Summary of the method: as §1
# [11] = system: PPARg:RXRa DBDmut IVT, anti-RXR (DBD mutation: RXRa K156A/R161A, NR concentration 270 nM, RXRa partner concentration 90 nM)
# Summary of the method: as §1
# [12] = system: PPARg:RXRa IVT, anti-PPARg (NR concentration 270 nM, RXRa partner concentration 90 nM)
# Summary of the method: as §1
# [13] = system: PPARg DBDmut:RXRa IVT, anti-PPARg (DBD mutation: PPARg1 K132A/R137A, NR concentration 270 nM, RXRa partner concentration 90 nM)
# Summary of the method: as §1
# [14] = system: PPARg DBDmut IVT, anti-PPARg (DBD mutation: PPARg1 K132A/R137A, NR concentration 270 nM)
# Summary of the method: as §1
# [15] = system: PPARg homodimer (NR concentration 180 nM)
# Summary of the method: as §1
# [16] = system: PXR:RXRa (NR concentration 270 nM, RXRa partner concentration 90 nM)
# Summary of the method: as §1
# [17] = system: PXR homodimer (NR concentration 270 nM)
# Summary of the method: as §1
# [18] = system: RARa:RXR (NR concentration 270 nM, RXRa partner concentration 90 nM)
# Summary of the method: as §1
# [19] = system: RARa homodimer (NR concentration 270 nM)
# Summary of the method: as §1
# [20] = system: RARb:RXRa (NR concentration 270 nM, RXRa partner concentration 90 nM)
# Summary of the method: as §1
Sequence,PBM binding z-score [1],PBM binding z-score [2],PBM binding z-score [3],PBM binding z-score [4],PBM binding z-score [5],PBM binding z-score [6],PBM binding z-score [7],PBM binding z-score [8],PBM binding z-score [9],PBM binding z-score [10],PBM binding z-score [11],PBM binding z-score [12],PBM binding z-score [13],PBM binding z-score [14],PBM binding z-score [15],PBM binding z-score [16],PBM binding z-score [17],PBM binding z-score [18],PBM binding z-score [19],PBM binding z-score [20]
CCATACGGGTCAAGGTTATAGCACGGGTGGTACG,5.13,3.28,0.265,2.54,-0.237,4.84,4.87,4.32,1.07,3.23,1.2,3.15,0.543,-0.539,2.1,3.06,0.247,3.82,0.795,4.1
TCATATAGGTAAATGCTAGGTGAACGTCCGATCT,0.421,0.682,0.358,0.608,-0.229,1.36,1.09,2.06,3.51,2.65,4.03,2.94,0.935,1.01,0.675,0.493,0.0506,0.769,0.634,0.536
ACTAGTTGGTCAGCTGAAGTCACACACAATTCGG,-0.0902,-0.0916,0.115,0.118,0.19,-0.0344,0.754,0.0912,-0.0266,0.0351,0.924,0.828,0.539,0.649,0.462,-0.105,-0.357,0.136,0.213,0.828
CATTACGGGTCAAGGTTATAGCACGGGTGGTACG,5.89,5.21,1.53,3.61,1.18,5.27,5.67,5.45,2.22,4.39,3.5,4.53,0.969,1.08,2.26,3.72,0.701,4.69,1.58,4.43
TCTTTTAGATCAATAGAGGTTAAGAAAGTGCGCT,1.13,4.04,0.769,2.06,0.963,2.16,0.209,2.08,3.57,2.92,1.67,1.53,1.94,1.81,0.69,3.35,0.207,2.08,-0.186,1.23
GCTGCTAGGTCAACCGATGGTCAGCTAAAGCTCG,3.72,2.83,-0.00824,1.67,-0.103,3.53,2.64,3,0.428,1.82,4.93,4.21,-0.16,-0.394,1.63,1.43,-0.956,2.99,-0.609,4.22
CATACAGGGTCAGCTAGGCCAAAGTAGGGACGGC,4.83,3.04,0.0314,2.39,0.557,4.4,3.32,3.26,0.781,1.85,0.935,2.57,0.812,0.367,1.48,2.55,0.23,3.25,0.847,4.14
CCTACTGGGCCAAGGTCAATGATCAGTCAAAGCA,2.52,2.33,0.441,2.32,-0.518,3.85,4.03,4.33,2.07,3.39,3.63,4.57,-0.437,-1.01,1.4,2.51,0.323,2.81,0.147,3.27
CCGACTGGGGCTTAAGGTTACCATAAGCCAGCCC,0.202,1.84,-0.512,0.703,-1.22,0.992,0.91,1.99,-0.108,1.29,0.244,0.428,-1.39,-1.88,0.217,0.141,-0.395,1.08,-0.504,0.868
AGAATCAGGTTACCAAAGATCAGGGAAACGCTTG,0.0425,4.27,-0.14,1.12,0.162,1.69,1.24,1.19,0.411,0.466,3.77,3.08,0.88,1.06,0.0981,0.0669,-0.0157,0.359,-0.131,1.08
GCTCGTAGGACAAGGTCAGAGCTTTGTCCGTAGA,1.45,1.74,-0.722,1.25,-0.639,2.44,0.258,1.16,-0.473,0.455,0.0127,1.08,-1.37,-1.3,0.722,1.63,-0.493,2.13,-1.71,3.16
ATCTCTAGGTAAAAGTTCACTGAATCCCGAGGAT,1.74,2.79,2.51,1.79,1.07,4.85,8.64,8.64,7.7,9.26,2.27,4.44,1.42,1.19,1.29,3.44,2.38,2.99,1.08,2.97
AGTCAAAGTTCACTATGTAACGTAAGATTCAGCT,4.61,4.75,2.99,3.02,1.03,3.85,5.87,5.38,2.49,4.66,0.152,2.39,1.02,0.578,1.55,3.59,1.72,2.7,0.755,4.57
CAAACTAGGTCAAGTTCAAAGTCGGTTTGTGCCA,5.99,4.84,4.22,3.64,1.37,5.81,8.91,7.48,5.88,7.46,8.65,8.81,3.54,4.23,3.54,5.1,6.98,3.97,1.55,4.88
TGAAAGAGGTTAAAGATCAGGGAACGTGGCGTCG,3.91,3.07,0.208,2.03,0.261,4.59,4.87,5.44,3.46,5.15,0.975,2,0.776,-0.385,1.36,2.29,0.0556,3.68,0.0643,2.67
ACTAGTAGTTGAGACGAGGGCAACCGATAGGTTG,0.415,0.0058,-0.401,-0.109,-0.494,0.237,0.537,-0.227,-0.398,-0.329,-0.0209,0.386,-0.147,-0.849,-0.115,1.63,0.115,0.6,0.181,0.978
TCTCGGAGGACACGAAAGGTCATAGCTCGACATC,4.39,5.36,5.67,4.45,0.51,4.49,2.19,3.86,3.01,3.37,2.17,2.14,1.29,0.408,3.48,5.31,1.81,5.39,1.62,4.26
AGAATGAGGTTACCAAAGACCAGGGAAACGCTTG,1.97,4.34,-0.091,1.87,-0.385,3.27,2.53,2.62,0.863,1.86,3.86,3.33,0.85,0.62,0.291,1.22,-0.349,2.06,-0.134,2.11
CCTGCTAGGTCAATGGTCTGCTAAAGCAGCTCGC,2.61,2.26,-0.00615,1.78,-0.252,2.75,2.2,2.86,-0.129,1.83,4.23,3.5,-0.516,-0.86,1.16,0.731,-0.482,1.36,-0.721,3.78
CGAACTAGGTCATCCAGGACAGTGCATACATTGA,4.36,2.32,0.87,2.15,0.0357,4.85,7.67,6.47,3.97,5.85,8.26,8.19,1.89,1.6,1.98,2.11,1.49,2.35,0.873,3.91
ATATGTAGGTTGAGGGTCATTCAGGTTGGTTCGC,3.26,3.21,1.56,3.31,1.32,4.86,7.99,7.58,6.69,7.97,4,4.86,1.94,0.913,3.16,4.49,2.53,3.89,1.57,2.57
CGTCCAAGGTCAAGGTCGGTGAAAGAGACTCGAA,7.27,5.92,0.458,4.22,0.00899,5.85,5.34,5.83,2.16,4.39,3.16,4.02,-0.058,-0.563,2.86,4.31,0.887,5.05,0.962,5.34
ACCGACAGGTGAGTGAAGGTAACTCAGCTGGACG,0.184,-0.107,-0.658,-0.575,-0.831,0.00904,0.444,0.0898,-0.38,-0.0157,0.224,0.64,0.0319,-0.41,-0.391,-0.571,-0.481,-0.0449,-0.642,0.605
CGTCCAAGGTCATAGGAGCTCAGTGAAGACAGAT,7.5,5.19,0.569,3.82,0.584,5.64,4.69,5.04,1.57,3.6,2.78,3.29,1.43,-0.573,2.6,4.27,1.07,4.66,0.0934,5.1
CAAACTAGGTCAAGGTCAAAGTTGGTTTGTGCCA,7,5.55,4.19,4.77,1.48,6.04,9.87,7.82,6.98,8.52,8.46,8.73,4.69,4.12,4.93,5.28,2.75,5.45,1.94,5.19
GCTAGCAGTCCATTTGGGTCACTCAATGACGGGC,0.123,-0.125,-0.706,-0.0386,-0.905,0.937,0.41,0.105,-0.37,-0.0818,0.379,1.16,-1.16,-1.53,0.032,0.67,0.689,0.82,-0.831,0.88
TAGCCTAGGTCAGATCGGGCCAGTGTACGCTATA,1.85,0.96,-0.454,0.525,-0.897,1.49,0.36,0.761,-0.533,-0.134,0.622,1.31,-1.37,-0.791,-0.0708,1.18,-1.04,1.19,-1.04,3.04
CAAACTAGGTCACGAAAGGTCGAAGTCGAATGAC,5.94,6.62,2.69,5.17,0.867,6.03,9.65,7.81,5.91,8.11,8.79,9.21,6.19,3.15,3.9,5.95,1,5.45,1.66,4.86
CGTCCAAGGGCAGAGAGGTCAGTGAATGCCGAGT,1.75,1.84,0.628,1.59,-0.506,2.5,0.642,1.19,-0.361,0.293,0.812,1.16,-1.66,-1.28,1.16,3.43,6.33,2.56,-0.0232,3.92

# Source: the supplement of paper PMC6555819
